# Reference: PubChem BioAssay
# Several values for one entry are separate records, joined by “and”; a condition that tells them apart may be missing. Equal entries are not always repeated. Activity calls are given as the source filed them.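 The calls were made as follows, unless noted: active = inhibition at or above 50% relative to wild type and mutant plate controls; inactive = inhibition below 50%.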
# Assays:
# [1] = inhibitors of TNFa-induced NFkB p65 translocation, primary screen, imaging, HUVEC, MLSMR starter and 10KST1 sets (AID 438;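 active = inhibition above 20% together with a positive visual image hit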;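 also: compound added about 3h40 before a 20 min TNFalpha stimulation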;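 as to inhibition: signal is the nuclear over cytoplasmic p65 intensity ratio per well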); details: HUVEC TNFa-induced p65 nuclear translocation; cell count: measured here: nuclei count (cytotoxicity indicator), at 2.08 µM; inhibition: at 2 µM, stronger effect = higher value, 0% TNFa-plus-vehicle, 100% no-TNFa wells
# [2] = inhibitors of mutant huntingtin aggregation, primary screen, imaging, exon1htt(103Q)mCFP cells, high-content imaging (AID 483;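 active = visual image review flags a hit and inhibition of aggregation exceeds 20%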;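 also: compound exposure lasted 3 days before fixation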;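 as to nuclei count: percent of the per-plate median nuclei count of sample wells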); details: exon1htt(103Q)mCFP cell line, aggregate imaging, at 2 µM; inhibition of aggregation: stronger effect = higher value; nuclei count: measured here: cell count, toxicity
# [3] = inhibitors of E-selectin induction by TNFa, primary screen, imaging, HUVEC, immunofluorescence, MLSMR starter and 10KST1 sets (AID 487;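 active = visually confirmed hit in the image check and inhibition above 20%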;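 as to inhibition: signal is fraction of cell area covered by stained E-selectin grains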;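 as to nuclei count: 100% = median nuclei count of all wells on the same plate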); details: HUVEC TNFalpha-induced E-selectin immunofluorescence imaging, at 2 µM; inhibition: stronger effect = higher value; nuclei count: measured here: cell number, toxicity
# [4] = DUSP6 inhibitors restoring Erk phosphorylation by chemical complementation, primary imaging in DUSP6-transfected HeLa (AID 609;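 active = compounds giving at least 50% inhibition in the cell-based MKP-3 phosphatase rescue imaging test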;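 as to inhibition: phospho-Erk level distribution per well compared with pooled transfected vehicle control wells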); details: HeLa MKP-3 transfected, phospho-Erk imaging KS statistic, at 10 µM, cells stimulated with TPA for 15 min
# [5] = target: Dual specificity protein phosphatase 6 (Homo sapiens) (UniProt Q16828); test: as above; details: HeLa MKP-3 transfected, phospho-Erk imaging KS statistic; at 10 µM; stronger effect = higher value; cells stimulated with TPA for 15 min
# [6] = target: Voltage-gated potassium channel subunit beta-2 (Rattus norvegicus) (UniProt P62483); test: KvBeta enzyme negative modulators, primary screen, biochemical, NADPH fluorescence (AID 622;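 active = fluorescence slope higher than the sample average by over 3 SD, cut at about -0.22 in these data, passing the limit was not always enough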;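 also: slope of raw intensity against log time taken from 70 to 1610 s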); details: recombinant KvBeta, 4-cyanobenzaldehyde reduction, at 10 µM, stronger effect = higher value
# [7] = target: Voltage-gated potassium channel subunit beta-2 (Rattus norvegicus) (UniProt P62483); test: KvBeta positive modulators, primary screen, biochemical, NADPH fluorescence (AID 623;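 active = NADPH fluorescence slope more negative than the mean of all samples by about 3 SD, 99.7% confidence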;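 also: fluorescence intensity change per second fitted from 20 to 320 s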); details: Recombinant KvBeta, NADPH fluorescence decrease slope, 10 min; at 10 µM; stronger effect = lower value
# [8] = target: Alpha-2C adrenergic receptor (Homo sapiens) (UniProt P18825); test: modulators of alpha2C/GIRK thallium flux, primary screen, cell-based, HEK293 alpha2C/GIRK1/2 (AID 624;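 active = fluorescence slope after compound addition differing from the mean of all screened samples at 99.7% confidence, in either direction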;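 also: slope of fluorescence ratio to pre-addition baseline per second over 15 to 24 s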); details: thallium flux BTC fluorescence, at 10 µM, actives lie on both sides
# [9] = inhibitors of larval lipid processing in zebrafish, primary screen, whole organism, PED6 fluorescence, gall bladder and intestine (AID 686;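 active = a full or partial loss of lipid-probe fluorescence in the fish gall bladder, intestine or both, judged by eye; inactive = no fluorescence loss, or compound toxic to the fish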;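 also: larvae 5 to 7 days old with five fish per well; signal comes from phospholipase A2 cleavage of quenched PED6 carried via bile; overnight exposure to compound and PED6 before scoring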); details: Zebrafish larvae PED6 lipid processing, fluorescence scoring; screened at 20 µM (by protocol)
# [10] = inhibitors of Chlamydomonas gravitaxis, primary screen, whole organism, Chlamydomonas reinhardtii, WT vs cilia-less mutant, absorbance, 96-well (AID 463189); details: OD600 absorbance, 2 days, at 10 µM, stronger effect = higher value;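 also: 0% = wild type cc124 cells in DMSO and 100% = ciliumless bld1 mutant cells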
# [11] = inhibitors of Sendai virus-induced IRF3 signaling, primary screen, TLR/RLR signaling modifier project, cell-based, Sendai virus stimulus, luciferase, 10K MLSCN set (AID 602276;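 active = inhibition at or above 50% at 10 µM; inactive = inhibition below 50%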;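 also: firefly luciferase from ISG56 promoter only with Renilla not read in this screen; 0% = Sendai virus plus DMSO and 100% = medium plus DMSO without virus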); details: HEK293 RL24 IRF3 luciferase reporter, at 10 µM, stronger effect = higher value
# [12] = inhibitors of poly I:C-induced TLR3 signaling, primary screen, cell-based, poly I:C stimulus, luciferase, 10K MLSCN set (AID 602277;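 active = inhibition of the reporter signal at or above 50%; inactive = inhibition below 50%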); details: HEK293-TLR3 RL24 IRF3 luciferase reporter, at 10 µM, stronger effect = higher value
# [13] = measured here: cell density z-score
# [14] = measured here: nuclear c-Myc green intensity z-score
# [15] = measured here: nuclear pErk red intensity z-score, stronger effect = higher value
# Voltage-gated potassium channel subunit beta-2 (Rattus norvegicus), sequence (P62483 whole entry, looked up): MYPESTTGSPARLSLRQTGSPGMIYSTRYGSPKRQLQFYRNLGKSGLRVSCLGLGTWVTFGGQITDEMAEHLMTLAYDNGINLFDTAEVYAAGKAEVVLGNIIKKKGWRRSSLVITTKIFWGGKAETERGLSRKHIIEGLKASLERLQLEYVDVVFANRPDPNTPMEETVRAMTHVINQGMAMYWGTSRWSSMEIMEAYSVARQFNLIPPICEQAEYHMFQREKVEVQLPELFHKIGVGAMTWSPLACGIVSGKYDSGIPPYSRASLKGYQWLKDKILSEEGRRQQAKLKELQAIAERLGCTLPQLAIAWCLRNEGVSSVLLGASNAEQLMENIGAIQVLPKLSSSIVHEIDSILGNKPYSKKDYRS
# Dual specificity protein phosphatase 6 (Homo sapiens), sequence (Q16828 whole entry, looked up): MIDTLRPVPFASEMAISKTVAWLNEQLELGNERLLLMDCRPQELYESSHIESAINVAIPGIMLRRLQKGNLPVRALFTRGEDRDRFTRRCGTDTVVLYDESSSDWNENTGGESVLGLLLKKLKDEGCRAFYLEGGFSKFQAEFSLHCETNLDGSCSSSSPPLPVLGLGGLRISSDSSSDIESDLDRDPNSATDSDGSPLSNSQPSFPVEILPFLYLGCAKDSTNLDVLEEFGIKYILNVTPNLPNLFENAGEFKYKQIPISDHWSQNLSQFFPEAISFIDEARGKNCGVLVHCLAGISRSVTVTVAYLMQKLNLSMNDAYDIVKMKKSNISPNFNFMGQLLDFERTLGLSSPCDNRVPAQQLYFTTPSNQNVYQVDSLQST
# Alpha-2C adrenergic receptor (Homo sapiens), sequence (P18825 whole entry, looked up): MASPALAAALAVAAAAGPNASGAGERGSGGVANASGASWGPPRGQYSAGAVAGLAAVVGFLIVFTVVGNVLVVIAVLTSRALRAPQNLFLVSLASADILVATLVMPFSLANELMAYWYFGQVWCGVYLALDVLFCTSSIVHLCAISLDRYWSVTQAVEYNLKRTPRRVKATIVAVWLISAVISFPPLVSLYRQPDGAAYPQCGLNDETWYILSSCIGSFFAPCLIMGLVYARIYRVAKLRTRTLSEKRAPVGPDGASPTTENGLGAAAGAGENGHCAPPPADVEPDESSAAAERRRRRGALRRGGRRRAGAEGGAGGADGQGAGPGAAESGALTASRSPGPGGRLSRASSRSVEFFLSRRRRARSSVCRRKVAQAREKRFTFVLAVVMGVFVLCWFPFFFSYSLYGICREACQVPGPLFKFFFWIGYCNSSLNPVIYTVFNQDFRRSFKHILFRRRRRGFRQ
Compound,cell count [1],inhibition [1],inhibition of aggregation [2],nuclei count [2] [%],inhibition [3],nuclei count [3] [%],"z-score [4, 13]","z-score [4, 14]","z-score [4, 15]",inhibition [5],fluorescence slope [6],NADPH fluorescence slope [7],slope [8],outcome [9],inhibition [10],inhibition [11],inhibition [12]
Cc1cc(-c2ccc(F)cc2)nc2cc(C(N)=O)nn12,567,-4% (inactive),8.1% (inactive),99.3,14.3% (inactive),117,-0.951,0.396,-0.666,5.57% (inactive),-0.377 (inactive),-0.000109 (inactive),0.00367 (inactive),inactive,13.5% (inactive),-10.5% (inactive),-21.7% (inactive)
CN(C)[C@@H]1C(=O)C(C(N)=O)=C(O)[C@@]2(O)C(=O)C3=C(O)c4c(O)ccc(Cl)c4[C@@H](O)[C@H]3C[C@@H]12,524,-3% (inactive),77.8% (active),96.8,-35.1% (inactive),93,0.892,0.579,-1.42,9.37% (inactive),-0.537 (inactive),-2.5e-05 (inactive),0.00572 (inactive),active; no signal in intestine only,54.1% (active) and 88% (active),17.1% (inactive),24.2% (inactive)
CN1CCCN(C(c2ccccc2)c2ccc(Cl)cc2)CC1 (stereo not drawn),564,5.7% (inactive),-11.5% (inactive),103,-6.3% (inactive),120,0.561,-0.226,0.2,-5.24% (inactive),-0.519 (inactive),-1.7e-06 (inactive),0.00369 (inactive),inactive,43% (inactive),-26.9% (inactive),68.6% (active)
CC(=O)OCC[N+](C)(C)C,554,-8.9% (inactive),10.6% (inactive),93.8,-102% (inactive),102,-0.918,-0.674,-0.99,-0.493% (inactive),-0.431 (inactive),1.1e-05 (inactive),0.0173 (active),inactive,-4.51% (inactive),11.3% (inactive),31.5% (inactive)
O=C(NC1(C(F)(F)F)C(=O)Nc2c1c(=O)[nH]c(=O)n2Cc1ccco1)C1CCCCC1 (stereo not drawn),463,4.1% (inactive),-6.3% (inactive),116,-64.3% (inactive),112,-1.32,1.09,0.0354,3.5% (inactive),-0.49 (inactive),1.3e-05 (inactive),0.00536 (inactive),inactive,30.9% (inactive),12.9% (inactive),19.7% (inactive)
CC1(C)Cc2c(sc3c2C2=NCCN2C=N3)CO1,624,-7% (inactive),4.2% (inactive),124,-54.1% (inactive),139,-0.0476,0.11,-0.119,-2.69% (inactive),-0.328 (inactive),-8.5e-06 (inactive),0.00463 (inactive),inactive,63.1% (active),-17.5% (inactive),-3.31% (inactive)
Cc1c(CCC#N)c(N2CCN(C3CCCCC3)CC2)n2c(nc3ccccc32)c1C#N,433,-14.4% (inactive),14.6% (inactive),98.9,-38.1% (inactive),128,0.167,-0.385,-0.671,13.7% (inactive),-0.236 (inactive),-5.2e-06 (inactive),0.00599 (inactive),inactive,8.11% (inactive),19.2% (inactive),17.3% (inactive)
Fc1ccc(C2C3=C(Nc4ncnn42)c2ccccc2OC3c2ccncc2)cc1 (stereo not drawn),363,1.7% (inactive),2.1% (inactive),113,-83.1% (inactive),136,0.971,-0.105,1.45,21.4% (inactive),-0.41 (inactive),-0.000137 (inactive),0.00729 (inactive),inactive,-7.08% (inactive),17.4% (inactive),19.3% (inactive)
CCN(CC)CCOC(=O)C(c1ccccc1)c1ccccc1,533,-8.8% (inactive),19.8% (inactive),104,-7.9% (inactive),122,-0.21,-0.778,-0.535,7.39% (inactive),-0.478 (inactive),-3.2e-05 (inactive),0.00418 (inactive),inactive,-5.27% (inactive),9.86% (inactive),40.1% (inactive)
